# Assay outcomes as filed in PubChem.
# MEKK3 PB1 HTS = modulators (inhibitors or enhancers) of MEK5 binding to human MEKK3 PB1 domain; bead-based flow cytometry, Alexa488-MEK5 binding to MEKK3; actives lie on both sides; 0 = blocked by unlabeled MEK5, 100 = vehicle; binding response (% of control), % at 10 µM; 290,000 tested, 1.4% active; AID 1529;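 active = binding response more than 3 SD above or below the average of its plate-row segment, actives on both sides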;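 also: Alexa488 bead fluorescence after subtracting the streptavidin-only scavenger bead signal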
# Target sequence (Q99759 whole entry, looked up, the tested form may be a part): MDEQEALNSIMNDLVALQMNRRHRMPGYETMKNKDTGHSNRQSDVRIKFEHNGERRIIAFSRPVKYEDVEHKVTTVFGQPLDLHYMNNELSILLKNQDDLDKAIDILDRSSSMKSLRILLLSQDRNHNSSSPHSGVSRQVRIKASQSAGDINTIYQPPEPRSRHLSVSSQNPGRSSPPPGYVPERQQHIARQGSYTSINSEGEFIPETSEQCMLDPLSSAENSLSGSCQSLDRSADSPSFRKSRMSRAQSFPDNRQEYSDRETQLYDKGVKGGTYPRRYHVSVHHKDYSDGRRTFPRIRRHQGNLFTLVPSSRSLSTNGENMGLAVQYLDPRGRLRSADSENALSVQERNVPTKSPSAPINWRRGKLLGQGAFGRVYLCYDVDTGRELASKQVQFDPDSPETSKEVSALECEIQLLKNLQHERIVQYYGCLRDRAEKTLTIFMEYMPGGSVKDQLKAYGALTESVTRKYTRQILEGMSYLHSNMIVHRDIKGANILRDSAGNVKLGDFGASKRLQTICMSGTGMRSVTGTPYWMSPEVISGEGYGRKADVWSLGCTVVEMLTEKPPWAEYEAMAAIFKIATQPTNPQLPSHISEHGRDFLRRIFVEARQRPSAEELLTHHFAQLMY
# dFosB activator = mouse delta FosB homodimer activation; P13346; purified delta FosB, TAMRA-CDK5 oligo fluorescence polarization; percent of positive-control signal above neutral wells; activation, % at 25 µM; 340,000 tested, 0.99% active; AID 493131;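 active = mean activation above about 17%, with every replicate also reaching it, limit read from the data, passing the limit was not always enough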
# MEKK2 mut-MEK5 = signal of MEK5 binding to mutant human MEKK2 PB1 domain | bead flow cytometry, Alexa488-MEK5 binding to MEKK2 mutant | percent response, % at 10 µM | 290,000 tested, 0.35% active | AID 1530; in the data active = percent response above about 24%, passing the limit was not always enough
# FID counter = fluorescent intercalator displacement, NS3 helicase counter-screen | DNA fluorescent intercalator displacement, fluorescence | inhibition, % at 7.9 µM | 290,000 tested, 0.17% active | AID 1845; in the data active = inhibition above about 37%;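 also: 0% = vehicle and 100% = reference compound; higher means more ethidium bromide displaced from hairpin DNA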
# MEKK2 WT-MEK5 = raises or lowers MEK5 binding to wildtype human MEKK2 PB1 domain. 290,000 tested, 1.1% active. binding response (% of control), % at 10 µM. bead flow cytometry, Alexa488-MEK5 binding to MEKK2 WT; actives lie on both sides. Q9Y2U5; in the data active = binding response below about 67% or above about 130%
# MEKK2wt confirm = raises or lowers MEK5 binding to wildtype human MEKK2, retest; shares compounds with MEKK3 PB1 HTS; bead flow cytometry, Alexa488-MEK5 binding to MEKK2 WT; actives lie on both sides; binding response (% of control), % at 10 µM; 5,900 tested, 2.4% active; AID 1892; in the data active = binding response below about 16% or above about 210%; inactive = in between
# MEKK2mut-MEK5 = signal of MEK5 binding to mutant human MEKK2, retest | shares compounds with MEKK3 PB1 HTS | bead flow cytometry, Alexa488-MEK5 binding to MEKK2 mutant | percent response, % at 10 µM | 5,900 tested, 2% active | AID 1893; in the data active = percent response mostly above about 71%, no sharp cut-off; inactive = mostly below about 38%;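 also: higher means compound restores mutant binding toward wildtype level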
# MEKK3-MEK5 inh = MEKK3-MEK5 PB1 inhibition, single concentration confirmation; shares compounds with MEKK3 PB1 HTS; bead flow cytometry, Alexa488-MEK5 binding to MEKK3; active compounds read low; binding response (% of control), % at 10 µM; 5,900 tested, 1.8% active;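 active = binding response below 72% of control, or above a set upper limit, though filed actives all read lower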;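 also: 100% = DMSO only wells and 0% = binding blocked by excess unlabeled MEK5; lower values mean stronger disruption of MEK5 binding to MEKK3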
# * marks the source's active call; other numbers are inactive results; . = not tested or not shown; [ ] = dose if it differs, or a comment. Rows were chosen to be rich in hits. Some 2.9% of all compounds tested hit in one or more screens of this group.
SMILES,MEKK3 PB1 HTS,dFosB activator,MEKK2 mut-MEK5,FID counter,MEKK2 WT-MEK5,MEKK2wt confirm,MEKK2mut-MEK5,MEKK3-MEK5 inh
COc1ccc(S(=O)(=O)N2CCC(C(=O)Oc3cccc(C)c3)CC2)cc1OC,100,-11,4,-39,106,.,.,.
Cc1ccc(Nc2nc(N)c([N+](=O)[O-])c(NCc3ccco3)n2)cc1,152*,8,1,2,112,90,-1,99
COc1ccccc1C(=O)Nc1ccc(Oc2ncnc3sc(-c4ccccc4)cc23)cc1,101,4,-4,-4,97,.,.,.
OC(c1cc(-c2ccc(C(F)(F)F)cc2)nc(C(F)(F)F)c1)C1CCCCN1 (configuration not stated),111,-194,57*,33,165*,153,32,103
CC(C)N1CCN(Cc2coc3ccccc3c2=O)CC1CCO (configuration not stated),131*,0,0,-2,120,76,-22,64*
CC(C)c1nc2sc3c(=O)n(N)cnc3c2c2c1COC(C)(C)C2,145*,1,0,-2,104,120,31,119
CN(Cc1ccccc1)c1ccc([N+](=O)[O-])cc1C(=O)O,105,2,-6,-3,96,.,.,.
Cc1ccc(-c2nn(-c3ccccc3)cc2CNCc2ccccc2)cc1,111,-50,36,22,193*,173,34,104
COc1ccccc1OCCNS(=O)(=O)c1ccc2oc3ccccc3c2c1,138*,-2,3,-25,109,104,1,102
COc1ccccc1NC(=O)CSCC(=O)N1c2ccccc2CCc2ccccc21,103,-14,1,-39,102,.,.,.
CCCCN(C)C(=O)C1CCN(Cc2cccc(OCc3ccccc3)c2)CC1,104,0,15,12,107,.,.,.
COCCCn1c(=O)c2ccccc2n(Cc2ccc(C)cc2)c1=O,102,-9,1,-33,98,.,.,.
CCS(=O)(=O)N1CCCC(C(=O)Oc2ccc(Br)cc2)C1 (configuration not stated),103,-7,3,-18,108,.,.,.
CCOC(=O)C(C(=O)OCC)c1cc(Br)c2noc3c2c1C(=O)c1ccccc1-3,64*[inhibitor],2,-14,2,39*[inhibitor],44,-25,68*
O=C(C[n+]1ccc(C(=O)NCCCO)cc1)c1cccc(Br)c1,130*,-8,21,6,122,105,0,100
Cc1ccc(C(=O)OCC(=O)Nc2ccccc2C(F)(F)F)cc1S(=O)(=O)N1CCCCC1,.,-12,.,.,.,.,.,.
CCc1ccc(NC(=O)CO/N=C(\C)c2cc3ccccc3o2)cc1,136*,-13,-1,-22,101,98,2,101
COCCNc1nnc(SCC(=O)Nc2sc3c(c2C(=O)c2ccccc2)CCCC3)s1,131*,-12,0,-31,106,99,-4,102
COc1ccccc1NS(=O)(=O)c1ccc2oc(SC(C)C(=O)N3CCNC3=O)nc2c1 (configuration not stated),.,-5,.,.,.,.,.,.
Fc1ccc(Oc2nccc(-c3ccc(Cl)cc3)n2)cc1,88,-3,-14,-4,93,.,.,.
CCOC(=O)c1cc(C)n(-c2c(C)n(C)n(-c3ccccc3)c2=O)c1C,103,-3,11,-9,105,.,.,.
CC(=O)Nc1ccc(S(=O)(=O)N(C)CC(=O)Nc2cccc(S(=O)(=O)N3CCCC3)c2)cc1,.,-13,.,.,.,.,.,.
COc1cc(/C=N/NC(=O)CC#N)cc(Br)c1O,97,-2,-6,-2,92,.,.,.
